The record followed here is PubChem BioAssay (NCATS).

Structures are written as SMILES. Inconclusive results are not listed. Calls of active or inactive are those of the source. Calls follow the shape of the dose curve; as a rule, active = well fitted curve in the direction sought with a large enough effect; inconclusive = small, poorly fitted or top-dose-only effect, or another doubt; inactive = no such curve, though single readings can be large; an effect the other way counts as inactive or inconclusive.

The nature of assay [1]: qHTS of pediatric cancer cell lines to identify multiple opportunities for drug repurposing: Primary screen for control Hh wild type fibroblast cells (AID 1347106). Also: nearly all actives have a fitted effect of over 55% in size. Also: potency is read from the fitted curve at half-maximal effect. In outline: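 Cells (500-1,000/well) in growth media were settled 5 h at 37 degrees C, then given compounds for 48 h. Viability was read as CellTiter-Glo luminescence. Primary runs used MIPE at 11 points (0.78 nM-46 µM) and NPC at 8 points (0.59 nM-46 µM); follow-ups used 11 points.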
A general note: Quantitative high-throughput screening tests each substance at several concentrations.

Assay [2] in a line: qHTS of pediatric cancer cell lines to identify multiple opportunities for drug repurposing: Primary screen for Rh41 cells (AID 1347108). Also: nearly all actives have a fitted effect of over 70% in size. Also: potency is read from the fitted curve at half-maximal effect. In outline:
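Readout: CellTiter-Glo luminescence, 48 h treatment. Controls DMSO (neutral) and bortezomib 2.3 µM final (positive). Potency and efficacy taken from primary-screen concentration-response curves.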

A short description of assay [3]: qHTS of pediatric cancer cell lines to identify multiple opportunities for drug repurposing: Confirmatory screen for A673 cells (AID 1347110).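 Also: potency is read from the fitted curve at half-maximal effect; cells exposed to compound for 48 h before the viability read; nearly all actives have a fitted effect of over 65% in size.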 The procedure, abridged: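 Cells plated at 500-1,000/well were treated five hours later with multi-point dilutions up to 46 µM final. After two days, CellTiter-Glo was added and luminescence read.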
Assay [4] is described as follows: qHTS of pediatric cancer cell lines to identify multiple opportunities for drug repurposing: Confirmatory screen for SK-N-MC cells (AID 1347111).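 Also: potency is read from the fitted curve at half-maximal effect; cells exposed to compound for 48 h before the readout; nearly all actives have a fitted effect of over 70% in size.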 The procedure, abridged:
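Seed 500-1,000 cells/well; rest 5 h at 37 degrees C. Pin-transfer compounds, 11-point titration. Incubate 48 h. Add CellTiter-Glo, 15 min RT, read luminescence.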

Assay [5] can be described thus: qHTS of pediatric cancer cell lines to identify multiple opportunities for drug repurposing: Confirmatory screen for BT-12 cells (AID 1347112). Also: nearly all actives have a fitted effect of over 55% in size. Also: potency is read from the fitted curve at half-maximal effect. In outline:
(§1)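 Cells (500-1,000/well) rested 5 h, then received compounds for 48 h; metabolically active cells were measured by CellTiter-Glo luminescence. Final concentrations spanned up to 46 µM (MIPE, 11-point) or 0.59 nM-46 µM (NPC, 8-point) in primary screens, 11-point in follow-ups.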

Assay [6] in a line: qHTS of pediatric cancer cell lines to identify multiple opportunities for drug repurposing: Confirmatory screen for LAN-5 cells (AID 1347113). Also: nearly all actives have a fitted effect of over 65% in size. Also: potency is read from the fitted curve at half-maximal effect. In outline:
as §1

Assay [7] is described as follows: qHTS of pediatric cancer cell lines to identify multiple opportunities for drug repurposing: Confirmatory screen for DAOY cells (AID 1347114). Also: nearly all actives have a fitted effect of over 65% in size. Also: potency is read from the fitted curve at half-maximal effect. In outline:
(§2)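 Viability measured as metabolically active cells via CellTiter-Glo luminescence following 48 hours of compound exposure, 11-point dilutions in confirmatory testing. 500-1,000 cells/well plated 5 hours before dosing; controls were DMSO and 2.3 µM bortezomib.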

Assay [8] is described as follows: qHTS of pediatric cancer cell lines to identify multiple opportunities for drug repurposing: Confirmatory screen for BT-37 cells (AID 1347117). Also: potency is read from the fitted curve at half-maximal effect; nearly all actives have a fitted effect of over 55% in size. In outline: as §1
Assay [9] is described as follows: qHTS of pediatric cancer cell lines to identify multiple opportunities for drug repurposing: Confirmatory screen for TC32 cells (AID 1347118).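 Also: potency is read from the fitted curve at half-maximal effect; cells exposed to compound for 48 h before the read; nearly all actives have a fitted effect of over 65% in size.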 In outline:
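qHTS, TC32, 48 h drug treatment, CellTiter-Glo luminescence as a proxy for metabolically active cells; primary top concentration 46 µM (MIPE 11-pt, NPC 8-pt); confirmatory 11-pt.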

Assay [10] is described as follows: qHTS of pediatric cancer cell lines to identify multiple opportunities for drug repurposing: Confirmatory screen for MG 63 (6-TG R) cells (AID 1347119). Also: potency is read from the fitted curve at half-maximal effect; nearly all actives have a fitted effect of over 55% in size. In outline:
as §1

Assay [11] can be described thus: qHTS of pediatric cancer cell lines to identify multiple opportunities for drug repurposing: Confirmatory screen for control Hh wild type fibroblast cells (AID 1347121). Also: nearly all actives have a fitted effect of over 70% in size. In outline:
as §1

The nature of assay [12]: qHTS of pediatric cancer cell lines to identify multiple opportunities for drug repurposing: Confirmatory screen for Rh41 cells (AID 1347123).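 Also: potency is read from the fitted curve at half-maximal effect; 48 h compound exposure; nearly all actives have a fitted effect of over 60% in size.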 The procedure, abridged: as §1
A short description of assay [13]: qHTS of pediatric cancer cell lines to identify multiple opportunities for drug repurposing: Confirmatory screen for Rh30 cells (AID 1347126). In outline: as §1
Assay [14] in a line: qHTS of pediatric cancer cell lines to identify multiple opportunities for drug repurposing: Confirmatory screen for U-2 OS cells (AID 1347122). Also: nearly all actives have a fitted effect of over 65% in size. Also: potency is read from the fitted curve at half-maximal effect. The procedure, abridged:
as §1

A short description of assay [15]: qHTS of pediatric cancer cell lines to identify multiple opportunities for drug repurposing: Confirmatory screen for RD cells (AID 1347124). In outline:
as §1

Assay [16] is described as follows: qHTS of pediatric cancer cell lines to identify multiple opportunities for drug repurposing: Primary screen for Rh30 cells (AID 1347107). Also: nearly all actives have a fitted effect of over 75% in size. Also: potency is read from the fitted curve at half-maximal effect. The procedure, abridged:
as §1

Assay [17] in a line: qHTS of pediatric cancer cell lines to identify multiple opportunities for drug repurposing: Confirmatory screen for NB-EBc1 cells (AID 1347115).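 Also: potency is read from the fitted curve at half-maximal effect; cells exposed to compound for 48 h before the viability read; nearly all actives have a fitted effect of over 45% in size.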 The procedure, abridged: as §1
A short description of assay [18]: qHTS of pediatric cancer cell lines to identify multiple opportunities for drug repurposing: Confirmatory screen for SJ-GBM2 cells (AID 1347116). Also: potency is read from the fitted curve at half-maximal effect; nearly all actives have a fitted effect of over 60% in size. In outline:
as §2

Assay [19] can be described thus: qHTS of pediatric cancer cell lines to identify multiple opportunities for drug repurposing: Confirmatory screen for Rh18 cells (AID 1347125). Also: nearly all actives have a fitted effect of over 55% in size. Also: potency is read from the fitted curve at half-maximal effect. In outline:
as §1

Take `O=C(O)c1ccc2cc(-c3ccc(O)c(C45CC6CC(CC(C6)C4)C5)c3)ccc2c1`: the Potency result in [1], in [5] and in [11] was “inactive” throughout. Besides, the Potency in assay [2] is 5900 nM (active); in assay [3], 2930 nM (active); in [4], 1170 nM (active); in assay [6], 1470 nM (active); in assay [7], 3690 nM (active); in assay [8] it was 1470 nM (active). In addition, the Potency is 585 nM (active) in assay [9], 585 nM (active) in [10], 3290 nM (active) in assay [12] and 104 nM (active) in assay [13].

For the molecule `COCCOc1ccc2c(c1)ncn2-c1ccc2cccc(N3CCC(N)CC3)c2n1`, the Potency entry in assay [1] was “inactive”. In assay [2], the Potency was 23500 nM (active).

Regarding `CC1(O)CC(c2nc(-c3ccc4ccc(-c5ccccc5)nc4c3)c3c(N)nccn23)C1` (stereo unspecified), the Potency result in assay [1] is “inactive”. Also, the Potency in assay [2] is 935 nM (active).

As for `CC(C)c1cnn2c(NCc3ccccc3)cc(N[C@@H](CO)[C@H](O)CO)nc12`, the Potency entry in [1] and in assay [11] was “inactive” in each case. In addition, the Potency in assay [2] was 743 nM (active); in assay [3] it was 369 nM (active); in [4], 585 nM (active); in assay [5], 522 nM (active); in assay [6], 293 nM (active); in [7], 827 nM (active). For the same molecule, the Potency was 369 nM (active) in assay [8]; 522 nM (active) in assay [9]; 827 nM (active) in [10]; 465 nM (active) in assay [14]; 737 nM (active) in assay [12]; 737 nM (active) in assay [15].

On to `Nc1ncnc2c1c(-c1cnc3[nH]ccc3c1)nn2C1CCCC1`, for which the Potency was 1320 nM (active) in [1]; 2090 nM (active) in assay [16]; 935 nM (active) in assay [2]; 3690 nM (active) in assay [3]; 1650 nM (active) in assay [4]; 3690 nM (active) in [5]. The Potency was 1470 nM (active) in assay [6]; 10400 nM (active) in assay [17]; 2330 nM (active) in assay [18]; 2330 nM (active) in assay [8]; 1470 nM (active) in [9]; 414 nM (active) in assay [10]. For the same molecule, the Potency in assay [19] is 2930 nM (active); in [13] it was 585 nM (active).

For the molecule `Nc1ccn([C@@H]2O[C@H](CO)[C@H](O)C2(F)F)c(=O)n1`, the Potency result in assay [1], in assay [16], in assay [2] and in assay [14] was “inactive” each time. For the same molecule, the Potency was 58.5 nM (active) in assay [3]; 7.4 nM (active) in assay [8]; 2330 nM (active) in assay [10]; 52.2 nM (active) in [12]; 2930 nM (active) in assay [19]; 5850 nM (active) in assay [13].

For `CC(C)(C)c1cc(NC(=O)Nc2ccc(-c3cn4c(n3)sc3cc(OCCN5CCOCC5)ccc34)cc2)no1`, the Potency entry in [1], in [16] and in assay [2] was “inactive” in each case. Moreover, the Potency was 585 nM (active) in [3]; 10400 nM (active) in [4]; 26100 nM (active) in [5]; 23300 nM (active) in assay [6]; 20800 nM (active) in assay [7]; 16500 nM (active) in assay [18]. For the same molecule, the Potency in assay [8] was 18500 nM (active); in [9], 3290 nM (active); in assay [14], 20800 nM (active); in assay [12], 13100 nM (active).

With `COc1cccc(-c2ccc(NC(=O)C3=C(C(=O)O)CCC3)c(F)c2)c1`, the Potency result in [1], in assay [16], in assay [5], in assay [6], in assay [7] and in assay [11] was “inactive” throughout. Besides, the Potency result in assay [19] was “inactive”. The Potency in [4] is 2930 nM (active); in [18] it was 1170 nM (active); in [9] it was 18500 nM (active); in [14], 14700 nM (active); in assay [15] it was 1170 nM (active); in assay [13], 7370 nM (active).
